# Test: modulators of HCV replicon luciferase signal, primary screen, HCV replication inhibitor project, Huh7 cells, luciferase reporter (AID 1109);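 note: huh7 hepatoma cells harbouring a luciferase neomycin HCV replicon reporter; luciferase luminescence as measure of HCV replicon replication; test concentration not given here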
# Conditions: 48 h, higher = more signal
row,SMILES,z-score
1,[N-]=[N+]=Nc1ccccc1C[C@@]1(C(=O)N2CCOCC2)N=C(c2ccc(OCCCO)cc2)O[C@@H]1c1ccccc1,-1.57
2,[N-]=[N+]=Nc1ccccc1C[C@]1(C(=O)O)COC(c2ccc(OCCCO)cc2)=N1,0.928
3,COCCOC(=O)N1C(=O)[C@@]2(c3cc(C#CC4=CCCCC4)ccc31)[C@H](c1ccccc1OCCO)N1[C@H](c3ccccc3)[C@H](c3ccccc3)OC(=O)[C@H]1[C@@H]2C(=O)N1CCN(c2ncccn2)CC1,-2.1
4,O=C1O[C@@H](c2ccccc2)[C@@H](c2ccccc2)N2[C@@H](c3ccc(OCCO)cc3)[C@]3(C(=O)Nc4ccc(C#CC5=CCCCC5)cc43)[C@@H](C(=O)NC[C@H](O)c3ccccc3)[C@H]12,-2.54
5,[N-]=[N+]=Nc1ccccc1C[C@]1(C(=O)NCCN2CCOCC2)COC(c2ccc(OCCCO)cc2)=N1,-1.92
6,O=C1OCCC=C[C@H]2OC34C=CCN(Cn5nnc6ccccc65)C(=O)[C@H]3N(CCCO)C(=O)[C@@H]4C12 (stereo not given in full),-0.642
7,CC(C)[Si](C#C[Si](C(C)C)(C(C)C)C(C)C)(O[C@H](c1ccccc1)c1cn(Cc2ccccc2)nn1)C(C)C,-0.0298
8,CC(C)N1C(=O)C[C@@](C(=O)O)(c2ccc([N+](=O)[O-])cc2)[C@H]1c1ccc(CO)cc1,0.253
9,C=CCC(OC(C)=O)[C@@H]1[C@@H](N(Cc2ccc(-c3ccccc3)cc2)C(=O)c2ccc(-c3ccccc3)cc2)c2cc(OCCCO)ccc2N1C(=O)c1ccc2ccccc2c1 (stereo not given in full),-0.415
10,COc1ccc([Si](C)(C)[C@@H]2[C@@H](CCO)O[C@]3(C(=O)N(Cc4ccccc4)c4ccc(N5CCOC5=O)cc43)[C@H]2C)cc1,-4.17
11,[N-]=[N+]=Nc1ccccc1C[C@]1(C(=O)NCC(O)CO)COC(c2ccc(OCCCO)cc2)=N1 (stereo not given in full),-0.677
12,CN(C)CCCCCCNC(=O)[C@@H]1C[C@@H]2C(=O)N3CCC[C@H]3C(=O)N2[C@@H]1c1cccc(OCCO)c1,0.857
13,CCOC(=O)C[C@H]1[C@H](OC(=O)c2cc3ccccc3oc2=O)[C@@H](NC(=O)c2ccccc2)c2cc(OCCCO)ccc2N1C(=O)c1ccccc1,-0.148
14,O=C1C2C=CC(C(O)c3cccc(O)c3)N(Nc3ccc([N+](=O)[O-])cc3)C2C(=O)N1c1ccccc1 (stereo not given),-0.278
15,C=CC[C@@]1(C(=O)NCCCOC)N=C(c2ccc(OCCCO)cc2)O[C@@H]1c1ccccc1,-0.449
16,CCCCC(=C=CC[C@H](O)c1ccc(OCCO)cc1)CCO,-1.1
17,C=C(C(=O)CC[C@H](OC(=O)c1ccccc1-c1ccccc1C(=O)O)c1cccc(OCCO)c1)C(C)C,-1.73
18,COC(=O)[C@]1(CCS(=O)(=O)c2ccccc2)N=C(c2ccc(OCCCO)cc2)O[C@@H]1c1ccccc1N=[N+]=[N-],-2.55
19,C=C(/C(=C/C[C@H](OC(=O)c1ccncc1)c1ccc(CO)o1)c1cnc2ccccc2c1)C(C)C,-2.1
20,CC[C@@H]1C=C(C(=O)O)[C@H](c2ccc(C#N)cc2)N1S(=O)(=O)c1ccc(C)cc1,-0.651
21,CCCCCCCCCCC(O)C1C=CC2C(=O)N(c3ccccc3)C(=O)C2N1Nc1ccc(C#N)cc1 (stereo not given),-1.57
22,CC[C@@H]1C=C(C(=O)O)[C@H](c2ccccc2)N1S(=O)(=O)c1ccc(C)cc1,-1.33
23,O=C1O[C@H](c2ccccc2)[C@H](c2ccccc2)N2[C@H]1[C@@H](C(=O)O)[C@]1(C(=O)Nc3ccc(C#CCCO)cc31)[C@H]2c1ccccc1OCCO,-0.488
24,O=C1C2C=CC(C(O)c3ccco3)N(Nc3ccccc3F)C2C(=O)N1c1ccccc1 (stereo not given),-0.137
25,COc1ccc([Si](C)(C)[C@@H]2[C@@H](CCO)O[C@]3(C(=O)N(Cc4cccc(NC(=O)[C@H](C)O)c4)c4ccccc43)[C@H]2C)cc1,-5.17
26,CC(C)N1C(=O)C[C@@](C(=O)NC2CC2)(c2ccc([N+](=O)[O-])cc2)[C@H]1c1ccc(CO)cc1,-1.2
27,Oc1ccc2cc[n+](Cc3cc4c(cc3Br)OCO4)cc2c1,1.65
28,CCOC(=O)C[C@H]1[C@H](OC(=O)c2ccc(-c3ccccc3)cc2)[C@@H](NC(=O)CC(C)C)c2cc(OCCCO)ccc2N1C(=O)c1ccc2ccccc2n1,-1.3
29,CCCCC(CC)C(O)C1C=CC2C(=O)N(c3ccccc3)C(=O)C2N1Nc1ccccc1F (stereo not given),-0.508
30,CCOC(=O)C[C@H]1[C@H](OC(=O)c2ccccc2-c2ccccc2)[C@@H](NC(=O)c2ccc3ccccc3n2)c2cc(OCCCO)ccc2N1C(=O)Cc1ccc(OC)cc1,-2.09

# From PubChem BioAssay
